Assay results as given in PubChem BioAssay (NCI).
Compounds without any hit were thinned out: in the full panel of roughly 83,000, 20% have a hit.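 The endpoint reported here, percent growth, reads 100 for growth as untreated, 0 for no net growth and -100 for all cells dead.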 Values without a mark were called inactive. The source made the active and inactive calls. How the source made its calls: active means growth percent below 10; inactive means the rest.

Tests used:
Experiment in all cases: NCI-60 one-dose screen, 48 h (100 = growth as untreated, 0 = no growth, -100 = all killed)
Details in all cases: 10 µM unless noted
HCT-15 colon = test system: HCT-15 colon
HT29 colon = test system: HT29 colon
SNB-75 CNS = test system: SNB-75 CNS
SNB-19 CNS = test system: SNB-19 CNS
U251 CNS = test system: U251 CNS
PC-3 prostate = test system: PC-3 prostate
SK-MEL-5 melanoma = test system: SK-MEL-5 melanoma
UACC-62 melanoma = test system: UACC-62 melanoma
LOX IMVI melanoma = test system: LOX IMVI melanoma
SK-MEL-28 melanoma = test system: SK-MEL-28 melanoma
SK-MEL-2 melanoma = test system: SK-MEL-2 melanoma
EKVX NSCLC = test system: EKVX NSCLC
SN12C renal = test system: SN12C renal
TK-10 renal = test system: TK-10 renal
ACHN renal = test system: ACHN renal
CAKI-1 renal = test system: CAKI-1 renal
A498 renal = test system: A498 renal
CCRF-CEM leukemia = test system: CCRF-CEM leukemia
MOLT-4 leukemia = test system: MOLT-4 leukemia
UO-31 renal = test system: UO-31 renal

| Structure (SMILES) | growth (HCT-15 colon) | growth (HT29 colon) | growth (SNB-75 CNS) | growth (SNB-19 CNS) | growth (U251 CNS) | growth (PC-3 prostate) | growth (SK-MEL-5 melanoma) | growth (UACC-62 melanoma) | growth (LOX IMVI melanoma) | growth (SK-MEL-28 melanoma) | growth (SK-MEL-2 melanoma) | growth (EKVX NSCLC) | growth (SN12C renal) | growth (TK-10 renal) | growth (ACHN renal) | growth (CAKI-1 renal) | growth (A498 renal) | growth (CCRF-CEM leukemia) | growth (MOLT-4 leukemia) | growth (UO-31 renal) |
| --- | --- | --- | --- | --- | --- | --- | --- | --- | --- | --- | --- | --- | --- | --- | --- | --- | --- | --- | --- | --- |
| COP(=O)(OC)C(c1ccc(O)cc1)(c1ccc(O)cc1)c1ccc(O)cc1 | 102% | 110% | 112% | 106% | 105% | 92.8% | 87.3% | 98.7% | 103% | 118% | 101% | 113% | 105% | 124% | 103% | 94.9% | 98.7% | 5.74% (active) | 94.3% | – |
| Cc1cc(=O)oc2cc(OCCn3c(C)nn(-c4ccc(Cl)cc4)c3=O)ccc12 | 17.7% | 0.696% (active) | 20.4% | 54.5% | 31.4% | 48.5% | 10.8% | 43.3% | 48% | 40.8% | 3.55% (active) | 58.7% | 51.8% | 59.6% | 41.9% | 19.5% | 25.7% | 13.4% | 37.6% | – |
| CCOC(=O)C1=CCC(n2cc(C)c(=O)[nH]c2=O)O1 (configuration not stated) | 111% | 110% | 103% | 103% | 98.8% | 84.7% | 112% | 96% | 98.6% | 112% | 105% | 104% | 101% | 118% | 103% | 85.8% | 121% | 98.8% | 94.7% | – |
| N#Cc1c(NC(=O)c2ccco2)[n+]([O-])c2ccccc2[n+]1[O-] | 116% | 109% | 104% | 96.8% | 106% | 130% | 91% | 81% | 98.3% | 104% | 92.9% | 98.7% | 93.4% | 133% | 110% | 110% | 117% | – | 85.3% | – |
| N#Cc1ccccc1C#Cc1ccccc1C#Cc1ccc(OCCCCCCOc2ccc(C#Cc3ccccc3C#Cc3ccccc3C#N)cc2)cc1 | 123% | 111% | 106% | 108% | 106% | 99.5% | 73.8% | 83.3% | 98.4% | 113% | 98.3% | 111% | 104% | 147% | 109% | 116% | 113% | 3.16% (active) | 103% | – |
| O[N+]1=CC=CCC1=S.On1ccccc1=S.[Zn] | -57% (active) | -47.5% (active) | -75.3% (active) | -93% (active) | -86.8% (active) | -50.8% (active) | -93.5% (active) | -78.3% (active) | -70.3% (active) | -87.3% (active) | -67.8% (active) | -84.4% (active) | -82.4% (active) | – | -91.2% (active) | -85.6% (active) | -83.4% (active) | -34.5% (active) | -36.1% (active) | – |
| COC(=O)[C@H](Cc1cn(C)cn1)NC(=O)[C@@H](NC(=O)Nc1cc(C(F)(F)F)cc(C(F)(F)F)c1)C(C)C | -87.6% [100 µM] (active) | -81.4% [100 µM] (active) | -99.8% [100 µM] (active) | -90.3% [100 µM] (active) | -95.3% [100 µM] (active) | -89.6% [100 µM] (active) | -95.4% [100 µM] (active) | -93.1% [100 µM] (active) | -79.5% [100 µM] (active) | -96.5% [100 µM] (active) | -88.7% [100 µM] (active) | – | -85.8% [100 µM] (active) | -98.7% [100 µM] (active) | -98.4% [100 µM] (active) | -91.3% [100 µM] (active) | -89.4% [100 µM] (active) | – | -56.2% [100 µM] (active) | -94.9% [100 µM] (active) |
| COC(=O)[C@H](Cc1cn(C)cn1)NC(=O)[C@H](Cc1ccccc1)NC(=O)Nc1cc(C(F)(F)F)cc(C(F)(F)F)c1 | -77.3% [100 µM] (active) | -82.4% [100 µM] (active) | -98.2% [100 µM] (active) | -95.9% [100 µM] (active) | -95.6% [100 µM] (active) | -95.6% [100 µM] (active) | -97.1% [100 µM] (active) | -97.4% [100 µM] (active) | -84.7% [100 µM] (active) | -96.6% [100 µM] (active) | -94.9% [100 µM] (active) | – | -96.1% [100 µM] (active) | -97.9% [100 µM] (active) | -96.3% [100 µM] (active) | – | -90.6% [100 µM] (active) | – | – | -93.4% [100 µM] (active) |
| FCc1ncc(-c2ccc(C(F)(F)F)cc2)c(NC2CCCCCC2)n1 | 9.18% [100 µM] (active) | -33.6% [100 µM] (active) | 28.6% [100 µM] | 32.6% [100 µM] | -29.7% [100 µM] (active) | 7.27% [100 µM] (active) | -3.43% [100 µM] (active) | 3.7% [100 µM] (active) | -52.6% [100 µM] (active) | 33.6% [100 µM] | -40.8% [100 µM] (active) | – | -30.3% [100 µM] (active) | 38% [100 µM] | 8.81% [100 µM] (active) | 0.556% [100 µM] (active) | -19.4% [100 µM] (active) | – | -20.3% [100 µM] (active) | 11.1% [100 µM] |
| COc1ccc(-c2nnc3c4[nH]cnc4ncn23)c(OC)c1 | 29.2% | 19.5% | 39.2% | 96% | 41.1% | 40.7% | 49% | 23.7% | 5.63% (active) | 84.7% | 29.9% | – | 55.3% | 10.8% | 28.2% | 20.9% | 80.4% | – | 8.73% (active) | 23.3% |
